# Reference: PubChem BioAssay
# The source made the active and inactive calls.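 How the source made its calls, unless noted: active means inhibition at or above 50% at 10 µM; inactive means inhibition below 50%.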
# Legend:
# [1] = inhibitors of TNFa-induced NFkB p65 translocation, primary screen, imaging, HUVEC, MLSMR starter and 10KST1 sets (AID 438;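 active means inhibition above 20% together with a positive visual image hit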;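 further: compound added about 3h40 before a 20 min TNFalpha stimulation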;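 on inhibition: signal is the nuclear over cytoplasmic p65 intensity ratio per well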); settings: HUVEC TNFa-induced p65 nuclear translocation; cell count: measured here: nuclei count (cytotoxicity indicator), at 2.08 µM; inhibition: at 2 µM, stronger effect = higher value, 0% TNFa-plus-vehicle, 100% no-TNFa wells
# [2] = inhibitors of mutant huntingtin aggregation, primary screen, imaging, exon1htt(103Q)mCFP cells, high-content imaging (AID 483;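 active means visual image review flags a hit and inhibition of aggregation exceeds 20%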;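 further: compound exposure lasted 3 days before fixation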;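 on nuclei count: percent of the per-plate median nuclei count of sample wells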); settings: exon1htt(103Q)mCFP cell line, aggregate imaging, at 2 µM; inhibition of aggregation: stronger effect = higher value; nuclei count: measured here: cell count, toxicity
# [3] = inhibitors of E-selectin induction by TNFa, primary screen, imaging, HUVEC, immunofluorescence, MLSMR starter and 10KST1 sets (AID 487;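 active means visually confirmed hit in the image check and inhibition above 20%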;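 on inhibition: signal is fraction of cell area covered by stained E-selectin grains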;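 on nuclei count: 100% = median nuclei count of all wells on the same plate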); settings: HUVEC TNFalpha-induced E-selectin immunofluorescence imaging, at 2 µM; inhibition: stronger effect = higher value; nuclei count: measured here: cell number, toxicity
# [4] = biological target: Voltage-gated potassium channel subunit beta-2 (Rattus norvegicus) (UniProt P62483); experiment: KvBeta enzyme negative modulators, primary screen, biochemical, NADPH fluorescence (AID 622;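 active means fluorescence slope higher than the sample average by over 3 SD, cut at about -0.22 in these data, passing the limit was not always enough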;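 further: slope of raw intensity against log time taken from 70 to 1610 s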); settings: recombinant KvBeta, 4-cyanobenzaldehyde reduction, at 10 µM, stronger effect = higher value
# Sequence of Voltage-gated potassium channel subunit beta-2 (Rattus norvegicus) (P62483 whole entry, looked up): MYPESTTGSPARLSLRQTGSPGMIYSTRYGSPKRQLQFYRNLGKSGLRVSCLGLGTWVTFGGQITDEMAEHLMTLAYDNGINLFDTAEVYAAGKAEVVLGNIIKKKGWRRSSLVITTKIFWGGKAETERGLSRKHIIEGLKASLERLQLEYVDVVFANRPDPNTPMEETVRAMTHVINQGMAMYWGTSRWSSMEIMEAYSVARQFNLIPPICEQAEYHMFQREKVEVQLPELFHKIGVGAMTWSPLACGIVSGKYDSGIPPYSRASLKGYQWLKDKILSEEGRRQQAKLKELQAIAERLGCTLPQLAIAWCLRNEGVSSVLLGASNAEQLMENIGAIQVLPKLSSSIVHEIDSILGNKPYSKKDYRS
# [5] = biological target: Voltage-gated potassium channel subunit beta-2 (Rattus norvegicus) (UniProt P62483); experiment: KvBeta positive modulators, primary screen, biochemical, NADPH fluorescence (AID 623;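 active means NADPH fluorescence slope more negative than the mean of all samples by about 3 SD, 99.7% confidence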;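 further: fluorescence intensity change per second fitted from 20 to 320 s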); settings: Recombinant KvBeta, NADPH fluorescence decrease slope, 10 min; at 10 µM; stronger effect = lower value
# [6] = biological target: Alpha-2C adrenergic receptor (Homo sapiens) (UniProt P18825); experiment: modulators of alpha2C/GIRK thallium flux, primary screen, cell-based, HEK293 alpha2C/GIRK1/2 (AID 624;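 active means fluorescence slope after compound addition differing from the mean of all screened samples at 99.7% confidence, in either direction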;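 further: slope of fluorescence ratio to pre-addition baseline per second over 15 to 24 s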); settings: thallium flux BTC fluorescence, at 10 µM, actives lie on both sides
# Sequence of Alpha-2C adrenergic receptor (Homo sapiens) (P18825 whole entry, looked up): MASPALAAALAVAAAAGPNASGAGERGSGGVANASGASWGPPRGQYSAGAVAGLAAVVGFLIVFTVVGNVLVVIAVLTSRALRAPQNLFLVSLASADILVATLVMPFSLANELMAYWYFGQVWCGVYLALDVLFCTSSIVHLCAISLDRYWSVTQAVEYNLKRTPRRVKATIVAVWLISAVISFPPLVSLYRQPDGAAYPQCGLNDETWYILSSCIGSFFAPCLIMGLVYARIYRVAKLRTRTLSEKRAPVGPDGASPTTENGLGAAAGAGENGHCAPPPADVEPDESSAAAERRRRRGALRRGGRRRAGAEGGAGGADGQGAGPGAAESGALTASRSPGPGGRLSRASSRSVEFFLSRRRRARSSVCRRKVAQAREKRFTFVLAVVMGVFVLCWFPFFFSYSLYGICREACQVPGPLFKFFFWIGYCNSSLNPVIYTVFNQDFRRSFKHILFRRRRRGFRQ
# [7] = inhibitors of Sendai virus-induced IRF3 signaling, primary screen, TLR/RLR signaling modifier project, cell-based, Sendai virus stimulus, luciferase, 10K MLSCN set (AID 602276); settings: HEK293 RL24 IRF3 luciferase reporter, at 10 µM, stronger effect = higher value;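 further: firefly luciferase from ISG56 promoter only with Renilla not read in this screen; 0% = Sendai virus plus DMSO and 100% = medium plus DMSO without virus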
# [8] = inhibitors of poly I:C-induced TLR3 signaling, primary screen, cell-based, poly I:C stimulus, luciferase, 10K MLSCN set (AID 602277;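 active means inhibition of the reporter signal at or above 50%; inactive means inhibition below 50%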); settings: HEK293-TLR3 RL24 IRF3 luciferase reporter, at 10 µM, stronger effect = higher value
SMILES,cell count [1],inhibition [1],inhibition of aggregation [2],nuclei count [2] [%],inhibition [3],nuclei count [3] [%],fluorescence slope [4],NADPH fluorescence slope [5],slope [6],inhibition [7],inhibition [8]
O=C(CN(C(=O)CCNC(=O)c1ccco1)c1ccccc1)NC1CCCC1,311,-7.8% (inactive),27.1% (inactive),93.4,-61.7% (inactive),113,-0.542 (inactive),2.6e-05 (inactive),0.00484 (inactive),-10.7% (inactive),-6.31% (inactive)
C/C=C/COC(=O)c1[nH]c2c(c1C)C(=O)CC(c1ccco1)C2 (centres undefined),582,13.8% (inactive),4.4% (inactive),3.3,-141% (inactive),97,-0.496 (inactive),-1.1e-06 (inactive),0.00708 (inactive),25.7% (inactive),82.7% (active)
c1ccc(-n2ncc3c(N4CCCCC4)ncnc32)cc1,655,-3.9% (inactive),-2.1% (inactive),108,-21.5% (inactive),118,-0.574 (inactive),-3.8e-05 (inactive),0.0073 (inactive),49.8% (inactive),10.6% (inactive)
COc1ccccc1Nc1nc(N)nc(-c2cc3ccccc3o2)n1,153,1.2% (inactive),-7.1% (inactive),89.1,25.7% (inactive),85.7,-0.332 (inactive),-3.9e-05 (inactive),0.00555 (inactive),-39.9% (inactive),-99.9% (inactive)
Cc1c(C(=O)O)c(-c2ccccc2)nn1-c1ccccc1,119,12.1% (inactive),3.2% (inactive),85.6,-11.7% (inactive),127,-0.39 (inactive),-0.000126 (inactive),0.00692 (inactive),15% (inactive),-3.71% (inactive)
O=S(NCc1ccco1)C12CC3CC(CC(C3)C1)C2 (centres undefined),426,12.5% (inactive),1.2% (inactive),102,-2.2% (inactive),101,-0.582 (inactive),-2e-07 (inactive),0.00485 (inactive),-5.22% (inactive),0.485% (inactive)
COC(=O)COc1cccc(NC(=O)COc2ccccc2)c1,349,-2.7% (inactive),-0.4% (inactive),115,-94.8% (inactive),104,-0.336 (inactive),3.4e-07 (inactive),0.00642 (inactive),1.13% (inactive),20.7% (inactive)
O=C1C2ON(c3ccc(Cl)cc3)C(c3ccco3)C2C(=O)N1c1ccccc1 (centres undefined),510,-2% (inactive),15.7% (inactive),97,-106% (inactive),107,-0.511 (inactive),-2.4e-05 (inactive),0.00581 (inactive),-6.65% (inactive),-3.63% (inactive)
O=C(NC1(C(=O)NC2CCCCC2)CCCCC1)c1ccc2c(c1)OCO2,578,6.3% (inactive),16.2% (inactive),96.2,-45.8% (inactive),91.4,-0.524 (inactive),-3.1e-05 (inactive),0.00509 (inactive),7.94% (inactive),19% (inactive)
CCCCNC(=O)CSc1nc2ccc(N3CCOCC3)cc2c(=O)n1CCc1ccccc1,533,-0.8% (inactive),28.7% (active),48.9,-18.8% (inactive),110,-0.565 (inactive),-1.2e-05 (inactive),0.00671 (inactive),2.7% (inactive),10.3% (inactive)
CCN(C(=O)c1cc(Cl)ccc1OC)c1ccccc1,354,5.3% (inactive),-20.6% (inactive),100,-7.9% (inactive),118,-0.447 (inactive),-4.1e-05 (inactive),0.00295 (inactive),14.3% (inactive),48.8% (inactive)
COc1ccc(N(C(=O)c2ccco2)C(C(=O)NC2CCCC2)c2ccc(N(C)C)cc2)cc1OC (centres undefined),596,-18.8% (inactive),-35.5% (inactive),116,-96.5% (inactive),109,-0.48 (inactive),3.2e-05 (inactive),0.00496 (inactive),3.23% (inactive),27.3% (inactive)
Cc1ccc2c(c1C)NC(=O)C2(O)CC(=O)c1ccc2c(c1)OCO2 (centres undefined),788,0.6% (inactive),34.5% (inactive),96.2,-44% (inactive),110,-0.472 (inactive),-5.3e-05 (inactive),0.00591 (inactive),11.2% (inactive),25.3% (inactive)
CC1C(=O)C(C)C(c2cccs2)NC1c1cccs1 (centres undefined),295,-1.4% (inactive),10.2% (inactive),68.6,13.7% (inactive),87.4,-0.501 (inactive),9.3e-06 (inactive),0.00548 (inactive),3.78% (inactive),3.34% (inactive)
CC(=O)OC(C(=O)NC1CCCCC1)c1ccncc1 (centres undefined),614,-8.1% (inactive),-3.6% (inactive),105,-147% (inactive),107,-0.498 (inactive),-3e-05 (inactive),0.00464 (inactive),8.21% (inactive),13.3% (inactive)
O=C1CC(N2CCOCC2)C(=O)N1c1ccccc1Cl (centres undefined),386,-0.6% (inactive),13.9% (inactive),96.9,-25.3% (inactive),128,-0.338 (inactive),1.7e-05 (inactive),0.00688 (inactive),9.93% (inactive),18% (inactive)
Cc1cccc(-c2cc3nc4c(c(N5CCC6(CC5)OCCO6)n3n2)CCCC4)c1,627,-5.5% (inactive),19.8% (inactive),116,-139% (inactive),156,-0.419 (inactive),4.7e-05 (inactive),0.00699 (inactive),-1.5% (inactive),-27.3% (inactive)
O=C(CSc1oc(-c2ccco2)nc1S(=O)(=O)c1ccccc1)NCC1CCCO1 (centres undefined),497,-13.9% (inactive),7.5% (inactive),98.6,-95% (inactive),174,-0.492 (inactive),-4.8e-05 (inactive),0.00481 (inactive),9.95% (inactive),20.2% (inactive)
Cc1c(N(C)C)nc2ccccc2c1N,575,-3.8% (inactive),-19.4% (inactive),99.7,42.5% (inactive),81.2,-0.361 (inactive),-1.5e-05 (inactive),0.00599 (inactive),13.7% (inactive),20.7% (inactive)
